Data from PubChem BioAssay (Tox21).
Inconclusive results are not listed. A number with no mark means an inactive call. Calls follow the shape of the full dose curve.

Molecular target: Peroxisome proliferator-activated receptor gamma (Homo sapiens) (UniProt P37231)
Experiment: qHTS assay to identify small molecule antagonists of the peroxisome proliferator-activated receptor gamma (PPARg) signaling pathway (AID 743191); also: nearly all actives have a fitted effect of over 30% in size
Conditions: HEK293H PPARg-UAS-bla, beta-lactamase ratio, antagonist, 17 h; series mostly up to 62.6 µM; ratio activity, negative = inhibition: at the top concentration
Source text: U.S. Tox21 Program National Center for Advancing Translational Sciences [NCATS] NIH Chemical Genomics Center [NCGC] U.S. Environmental Protection Agency [EPA] National Institutes of Environmental Health Sciences [NIEHS] National Toxicology Program [NTP] U.S. Food and Drug Administration [FDA] Tox21 Assay Overview: The peroxisome proliferator-activated receptors (PPARs) are lipid-activated transcription factors of the nuclear receptor superfamily with three distinct subtypes namely PPAR alpha, PPAR delta (also called PPAR beta) and PPAR gamma (PPARg). All these subtypes heterodimerize with Retinoid X receptor (RXR) and these heterodimers regulate transcription of various genes. PPAR-gamma receptor (glitazone receptor) is involved in the regulation of glucose and lipid metabolism. To identify the compounds that inhibit PPAR-gamma signaling, GeneBLAzer PPAR gamma UAS-bla HEK293H cell line (Invitrogen, Carlsbad, CA, USA) containing a beta-lactamase reporter gene under control of an Upstream Activator Sequence (UAS) was used to screen the Tox21 compound library.
Tox21 Assay Protocol Summary: PPARg-bla cells were dispensed at 3000 cells/6uL/well in 1536-well black wall/clear bottom plates using a Multidrop Combi (Thermo Fisher Scientific, Waltham, MA) dispenser. After the assay plates were incubated at 37C and 5% CO2 for 5 h, 23 nL of compounds dissolved in DMSO, positive controls or DMSO only was transferred to the assay plate by a Pintool station (Kalypsys, San Diego, CA). The assay plates were incubated at 37C for 17 h. After 1 uL of LiveBLAzerTM B/G FRET substrate was added using a Bioraptr Flying Reagent Dispenser (FRD) workstation (Beckman Coulter, Indianapolis, IN, USA), the plates were incubated at room temperature for 1 h, and fluorescence intensity was measured by an Envision plate reader (PerkinElmer, Shelton, CT).
% is scaled to controls: 0 for no effect and ±100 for the full control effect.

Chain of Peroxisome proliferator-activated receptor gamma (Homo sapiens) (P37231 whole entry, looked up): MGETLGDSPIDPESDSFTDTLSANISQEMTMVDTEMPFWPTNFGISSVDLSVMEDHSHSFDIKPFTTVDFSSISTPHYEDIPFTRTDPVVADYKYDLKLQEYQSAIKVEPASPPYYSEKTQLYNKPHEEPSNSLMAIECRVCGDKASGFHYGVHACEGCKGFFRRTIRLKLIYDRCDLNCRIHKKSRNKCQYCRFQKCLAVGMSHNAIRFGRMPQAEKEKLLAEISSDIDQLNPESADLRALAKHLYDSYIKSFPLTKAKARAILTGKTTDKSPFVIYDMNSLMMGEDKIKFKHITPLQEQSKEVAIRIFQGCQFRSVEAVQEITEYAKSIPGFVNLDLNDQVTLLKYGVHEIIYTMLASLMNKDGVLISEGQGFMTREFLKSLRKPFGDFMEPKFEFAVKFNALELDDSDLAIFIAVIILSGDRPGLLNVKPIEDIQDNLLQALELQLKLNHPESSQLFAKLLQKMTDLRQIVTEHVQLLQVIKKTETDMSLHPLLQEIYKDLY

| Compound | ratio activity, negative = inhibition |
| --- | --- |
| CCCCCCCCCCCCOCCOS(=O)(=O)O | -4.83% |
| CCC(=O)O[C@]1(C(=O)SCF)[C@H](C)C[C@H]2[C@@H]3C[C@H](F)C4=CC(=O)C=C[C@]4(C)[C@@]3(F)[C@@H](O)C[C@@]21C | 22.7% |
| CCOc1ccc(OCC)c(Cl)c1 | -3.38% |
| CCCCCCCCOC(=O)CCCCCCCCC(=O)OCCCCCCCC | 2.08% |
| O=C(O)CN(CCN(CC(=O)O)CC(=O)O)CCN(CC(=O)O)CC(=O)O | -13.8% [at 29.1 µM] |
| CCN(CC)CC1CCCCN1CC(=O)N1c2ccccc2C(=O)Nc2cccnc21 (stereo not given) | 0.76% |
| NNS(=O)(=O)c1ccc(Oc2ccc(S(=O)(=O)NN)cc2)cc1 | 4.6% |
| CCOC(=O)c1cc(=O)c2c(OCC(COc3cccc4oc(C(=O)OCC)cc(=O)c34)OC(=O)[C@@H](N)CCCCN)cccc2o1 | 1.29% |
| COC(C)CCO (stereo not given) | 14.6% |
| Cc1cc(NS(=O)(=O)c2ccc(N)cc2)nc(C)n1 | 4.21% |
| Cc1ccc([N+](=O)[O-])c(N)c1 | 4.96% |
| FC(F)(F)C(Cl)(Cl)Cl | -0.234% |
| COc1ccc2nc(NC(=O)Nc3ccccc3)sc2c1 | -2.24% |
| Cc1ccccc1C(=O)Nc1ccc(C(=O)N2CCCC(O)c3cc(Cl)ccc32)c(C)c1 (stereo not given) | 12.9% |
| CN(CCCN1c2ccccc2CCc2ccccc21)CC(=O)c1ccc(Cl)cc1 | -11.1% |
| CC(=O)Nc1ccc(C)c(Cl)c1 | 11.2% |
| CCN(CC)CCNC(=O)COc1ccc(Cl)cc1 | -3.91% |
| CCOC(=O)[C@H](CCc1ccccc1)N[C@@H](C)C(=O)N1Cc2cc(OC)c(OC)cc2C[C@H]1C(=O)O | -6.25% |
| CC(C)c1ccccc1 | 1.45% [at 81.1 µM] |
| CN1[C@@H]2CC[C@H]1CC(OC(=O)c1c[nH]c3ccccc13)C2 (stereo not given in full) | 10.2% |

| Compound | ratio activity, negative = inhibition |
| --- | --- |
| CCCCNC(=S)NCCCC | -0.929% |
| COc1ccccc1OCC(O)COC(N)=O (stereo not given) | 16% |
| CN1CCN(C2=Nc3cc(F)ccc3Cc3ccccc32)CC1 | -14.7% |
| CCC1(C)NC(=O)NC1=O (stereo not given) | -1.63% |
| Cc1c(-c2ccccc2)oc2c(C(=O)OCCN3CCCCC3)cccc2c1=O | -3.44% |
| Cn1cnc2c(F)c(Nc3ccc(Br)cc3Cl)c(C(=O)NOCCO)cc21 | -11.7% |
| Cc1ncc(CO)c(CN)c1O | 2.13% |
| NC/C=C/C(=O)O | -0.0273% |
| COC(=O)C(C)O (stereo not given) | 13.5% [at 81.1 µM] |
| COC(=O)c1ccc(OC)cc1 | -7.62% |
| C=CCCC=C | 0.0873% [at 81.1 µM] |
| CCCOCCC | -0.957% |
| CCCCC1CCC(=O)O1 (stereo not given) | 1.18% |
| Cc1nnc(SCC2=C(C(=O)O)N3C(=O)[C@@H](NC(=O)Cn4cnnn4)[C@H]3SC2)s1 | 0.929% |
| CCCCCCCCCC#N | -6.99% |
| OCC(CBr)(CBr)CBr | -21.5% |
| Cc1onc(-c2ccccc2)c1C(=O)Cl | 3.48% |
| CC(C)OC(C)C | 1.78% [at 81.1 µM] |
| CCCN(CCC)C(=O)C(CCC(=O)O)NC(=O)c1ccccc1 (stereo not given) | 4.23% |
| CCC(=O)Nc1ccc(O)cc1 | 1.26% |
